High-throughput results deposited in PubChem BioAssay by several laboratories.
Myeloid diff MLP – myeloid differentiation induction; calls only at 10 µM; actives 1% (n = 360,000); ER-HoxA9 myeloid progenitors, lysozyme-GFP differentiation, flow cytometry;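 active means normalized GFP-positive differentiation at or above the plate's own cutoff, the solvent-only control mean plus 3 SD; inconclusive means no clear call, values can overlap the other calls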;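 further: cells exposed to compound for four days before flow analysis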
Rpn11 inh – blocks the human proteasome subunit Rpn11. O00487. AID 588493. inhibition, % at 20 µM. actives 0.59% (n = 360,000). human 26S proteasome, Ub4-pepOG fluorescence polarization; 20S core pre-blocked with epoxomicin;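 active means inhibition at 20 µM, scaled to each plate's controls, above about 33%, limit read from the data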
Target sequence (O00487 whole entry, looked up): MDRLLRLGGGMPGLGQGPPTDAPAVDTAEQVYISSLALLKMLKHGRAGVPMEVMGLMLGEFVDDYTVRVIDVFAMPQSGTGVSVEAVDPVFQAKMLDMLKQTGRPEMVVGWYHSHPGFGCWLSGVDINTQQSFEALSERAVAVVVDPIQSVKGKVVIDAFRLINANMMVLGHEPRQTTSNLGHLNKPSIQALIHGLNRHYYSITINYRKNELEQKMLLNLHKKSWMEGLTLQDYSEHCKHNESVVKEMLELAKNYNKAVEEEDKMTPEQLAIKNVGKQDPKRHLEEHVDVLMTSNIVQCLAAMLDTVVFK
TPT1 inh – C. albicans TPT1 enzyme inhibition; recombinant caTPT1, FP RNA substrate dephosphorylation; AID 1962; actives 0.81% (n = 300,000); inhibition, % at 5 µM;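 active means inhibition above the mean of all tested compounds plus 3 SD, set per screening campaign, cut at about 24% in these data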;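 further: plate controls were DMSO alone for no effect and ferristatin control at 100 nM for full effect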
HNF4A DNA FP – change in binding of human HNF4 alpha to DNA. P41235. HNF4a-FITC DNA binding, fluorescence polarization, 1 h. activity change, % at 10 µM. actives 0.3% (n = 360,000). AID 1224865; in the data active means activity change above about 30%, passing the limit was not always enough
An asterisk follows results filed as active; i = inactive; ? = inconclusive; . = no result shown; + = active, no number. A selection: hits, their analogues and other compounds. The true share with any hit is near 2.1%.

SMILES | Myeloid diff MLP | Rpn11 inh | TPT1 inh | HNF4A DNA FP
COc1cccc(OCCNC(=O)c2ccc(C)cc2)c1 | + | -6 | -2 | 9
CCCNc1c(F)c(F)c2c(C)c3ccccc3nc2c1F | + | -34 | -116 | -60
N#C/C(=C\c1ccc([N+](=O)[O-])o1)c1nc2ccccc2[nH]1 | . | . | 29* | .
Cc1ccc(C(=O)OC/C(O)=C(\C#N)c2nc3ccccc3[nH]2)cc1S(=O)(=O)N1CCOCC1 | i | 34 | 7 | 8
Cc1ccc(S(=O)(=O)N2C[C@H]3C(=O)C[C@@H](c4ccccc4)N(S(=O)(=O)c4ccc(C)cc4)[C@H]3C[C@H]2c2cccc(Cl)c2)cc1 | + | -2 | . | 0
CCn1c(=S)sc2c(=O)n(-c3ccccc3)c(SC)nc21 | i | 0 | 2 | 1
Clc1ccc2c(NCCNC3CCCCC3)ccnc2c1 | + | -3 | . | 0
Cc1nc2ncccn2c1-c1csc(NCc2ccco2)n1 | + | -18 | -4 | -3
COc1cccc(CN2CC(C(=O)N3CCN(C(C)C)CC3)CCC2=O)c1 (configuration not stated) | ? | -6 | -1 | -4
COc1ccc(CC(C(=O)Nc2cccc(F)c2)c2nn[nH]n2)c(OC)c1 (configuration not stated) | i | 3 | -3 | -2
O=C(N/N=C/c1cn(-c2ccccc2)nc1-c1cc2ccccc2o1)c1cccnc1 | i | 8 | 1 | 0
Cc1noc(/C=C/N(C)C)c1S(=O)(=O)N1CCCC(C(=O)Nc2ccccc2F)C1 (configuration not stated) | + | 2 | 15 | 3
O=[N+]([O-])c1cccc2cn[nH]c12 | + | -7 | 1 | 2
CC[C@]12c3[nH]c4ccccc4c3CCN1C(=O)C(CC(=O)NCCc1ccccn1)C[C@@H]2C(=O)N1CCN(C(=O)c2ccco2)CC1 (some centres not stated) | i | -4 | . | -4
O=C(Nc1cccc(-c2nc3ncccc3o2)c1)c1sc2cc(Cl)ccc2c1Cl | i | + | 0 | 176*
COC(=O)c1c(C)[nH]c(C(=O)/C=C/c2ccccc2)c1C | + | 2 | 0 | -1
COC(CNC(=O)c1ccc2c(c1)ncn2-c1cccc(C)c1)OC | . | 1 | -2 | -1
CCn1c(=O)cc(SCC(=O)Nc2ccc(C)cn2)c2ccccc21 | i | 0 | -1 | -2
COc1ccccc1N1CCN(C(=O)c2ccc3ncsc3c2)CC1 | + | 7 | . | 3
N#C/C(=C/c1ccc(Sc2nc3ccccc3[nH]2)o1)c1ccccc1F | i | -10 | -1 | 1
Cc1ccc(C(=O)NCCNS(C)(=O)=O)cc1 | i | -5 | -2 | 0
Cc1nonc1OCCNc1ccc([N+](=O)[O-])cc1[N+](=O)[O-] | i | 1 | 0 | 3
CCC(C)(C)NC(=O)C(c1ccco1)N(C(=O)c1csnn1)c1cccc(F)c1 (configuration not stated) | + | -3 | -2 | 4
CCC(C)[C@H](NC(=O)Nc1ccccc1F)C(=O)OC (some centres not stated) | i | -13 | 1 | 0
Cn1c(=O)[nH]c(=O)c2c1nc(N1CCN(Cc3ccccc3)CC1)n2CCSc1ncccn1 | + | -6 | -2 | 4
SMILES | Myeloid diff MLP | Rpn11 inh | TPT1 inh | HNF4A DNA FP
CSc1ncnc2c1ncn2CCCNCC1CCCO1 (configuration not stated) | i | -4 | . | -6
COC(=O)c1c(NC(=O)c2ccccc2N(C)S(=O)(=O)c2ccccc2)sc2c1CCCC2 | + | 0 | . | -4
O=C(c1cccnc1)N1CCN(c2ccccc2Cl)CC1 | . | . | 0 | .
O=C(C[C@@H]1CC[C@@H]2[C@H](COC[C@H](O)CN2C(=O)Nc2ccc(F)cc2)O1)NCCc1ccncc1 | i | . | . | 0
CCC(O)CNC(=O)NC(=C(Cl)Cl)c1ccc(C)c(F)c1 (configuration not stated) | i | -6 | -1 | 0
CS(=O)(=O)Nc1cccc(NC(=O)C2Cc3c(-c4cccc(F)c4)ccnc3O2)c1 (configuration not stated) | + | -1 | . | 3
Cc1ccc(S(=O)(=O)C(C#N)c2nc3ccccc3nc2N2CCCC2)cc1 (configuration not stated) | + | 16 | -3 | 1
O=C(CN1CCCc2ccccc21)Nc1cc(S(=O)(=O)N2CCCC2)ccc1Cl | i | 40 | . | -1
O=C1/C(=C\c2cc(Cl)c(O)c(Cl)c2)SC(=S)N1Cc1ccccc1 | + | . | . | -99
COc1ccc(OC)c(Nc2nc3nonc3nc2N2CCCCC2)c1 | i | . | -2 | 40*
Cc1ccc(NC(=O)CCNC(=O)c2ccc([N+](=O)[O-])cc2)cc1C | + | 6 | . | 0
CNC(=O)/C(C#N)=C/c1cn(CC(=O)OC)c2ccccc12 | i | -2 | -3 | -2
